# Source: the supplement of paper PMC10849652
# About 8,800 targets were measured; listed, in parts, are those with a hit and a random draw of the rest. About 0.5% of all pairs of compound and target were hits. A number with no mark means an inactive call.
# Compound: CN1CC[C@H](c2c(O)cc(O)c3c(=O)cc(-c4ccccc4Cl)oc23)[C@H](O)C1 [alvocidib]
# Assay: log2 fold change, soluble protein after heating vs DMSO (PISA); higher = thermal stabilisation; K562 lysate, 10 uM; active = over 0.2 and 3.5 SD of the protein, either way, in both replicates (recomputed)
# Procedure, shortened: (§1)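 A 30 min treatment with 10 μM compound was applied to crude K562 extract at 1 mg/mL protein in PBS pH 7.4 with 1 mM MgCl2. Heating for 3 min spanned 48°C-58°C, after which aliquots were pooled, adjusted to 0.5% NP-40 at 4°C and spun at 21,000xg for 90 min. TMTpro 16plex LC-MS/MS of the supernatant, with channel sums equalised, gave values recorded as log-two fold change in thermal stability against solvent controls, from duplicates.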
# Chain of UniProt Q9Y314 (Q9Y314 whole entry, looked up): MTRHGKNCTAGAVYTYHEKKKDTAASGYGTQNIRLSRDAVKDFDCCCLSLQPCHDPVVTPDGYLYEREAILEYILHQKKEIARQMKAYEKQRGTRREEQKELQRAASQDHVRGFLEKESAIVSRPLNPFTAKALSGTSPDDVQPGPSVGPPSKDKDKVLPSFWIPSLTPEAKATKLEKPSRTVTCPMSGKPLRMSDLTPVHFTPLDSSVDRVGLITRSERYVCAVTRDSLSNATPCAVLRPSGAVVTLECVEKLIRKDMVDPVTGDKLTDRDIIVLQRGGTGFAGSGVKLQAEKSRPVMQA
# Chain of UniProt Q99836 (Q99836 whole entry, looked up): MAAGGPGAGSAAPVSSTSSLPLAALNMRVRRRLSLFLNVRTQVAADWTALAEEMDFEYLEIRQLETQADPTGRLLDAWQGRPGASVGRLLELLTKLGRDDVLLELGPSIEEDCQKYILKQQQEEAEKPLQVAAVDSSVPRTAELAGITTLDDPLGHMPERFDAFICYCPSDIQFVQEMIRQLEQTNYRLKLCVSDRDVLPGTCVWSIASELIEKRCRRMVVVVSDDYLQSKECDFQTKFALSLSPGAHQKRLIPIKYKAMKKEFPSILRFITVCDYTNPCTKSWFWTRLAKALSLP
# Chain of UniProt Q9Y5A7 (Q9Y5A7 whole entry, looked up): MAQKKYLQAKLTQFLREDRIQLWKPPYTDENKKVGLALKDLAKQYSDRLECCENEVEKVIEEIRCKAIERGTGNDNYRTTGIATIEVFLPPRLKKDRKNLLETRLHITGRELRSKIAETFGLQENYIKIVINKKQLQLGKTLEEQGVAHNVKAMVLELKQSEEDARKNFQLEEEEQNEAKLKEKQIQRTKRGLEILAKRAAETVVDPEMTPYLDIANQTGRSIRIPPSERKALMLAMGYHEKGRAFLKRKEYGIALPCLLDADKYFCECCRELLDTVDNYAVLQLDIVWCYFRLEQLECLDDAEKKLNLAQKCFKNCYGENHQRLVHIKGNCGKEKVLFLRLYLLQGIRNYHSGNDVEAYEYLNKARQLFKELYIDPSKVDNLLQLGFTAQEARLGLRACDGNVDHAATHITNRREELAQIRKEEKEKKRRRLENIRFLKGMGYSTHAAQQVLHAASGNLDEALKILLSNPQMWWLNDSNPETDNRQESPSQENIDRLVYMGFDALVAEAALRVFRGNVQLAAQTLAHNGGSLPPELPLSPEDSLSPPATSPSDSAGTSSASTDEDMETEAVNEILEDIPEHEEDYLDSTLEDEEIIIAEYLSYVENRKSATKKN
# Chain of UniProt Q9Y5N5 (Q9Y5N5 whole entry, looked up, one chain of several): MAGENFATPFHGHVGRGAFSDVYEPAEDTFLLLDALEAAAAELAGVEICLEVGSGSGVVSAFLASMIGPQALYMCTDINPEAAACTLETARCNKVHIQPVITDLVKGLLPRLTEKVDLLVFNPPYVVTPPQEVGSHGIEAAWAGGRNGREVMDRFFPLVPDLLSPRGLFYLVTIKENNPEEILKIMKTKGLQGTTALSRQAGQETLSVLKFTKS
# Chain of UniProt Q9UFN0 (Q9UFN0 whole entry, looked up): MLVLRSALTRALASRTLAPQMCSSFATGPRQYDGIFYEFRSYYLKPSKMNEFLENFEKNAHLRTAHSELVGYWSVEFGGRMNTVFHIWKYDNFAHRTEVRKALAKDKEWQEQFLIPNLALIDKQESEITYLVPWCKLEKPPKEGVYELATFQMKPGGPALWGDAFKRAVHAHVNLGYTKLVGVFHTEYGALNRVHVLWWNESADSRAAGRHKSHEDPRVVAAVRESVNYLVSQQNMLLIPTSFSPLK
# Chain of UniProt O95644 (O95644 whole entry, looked up): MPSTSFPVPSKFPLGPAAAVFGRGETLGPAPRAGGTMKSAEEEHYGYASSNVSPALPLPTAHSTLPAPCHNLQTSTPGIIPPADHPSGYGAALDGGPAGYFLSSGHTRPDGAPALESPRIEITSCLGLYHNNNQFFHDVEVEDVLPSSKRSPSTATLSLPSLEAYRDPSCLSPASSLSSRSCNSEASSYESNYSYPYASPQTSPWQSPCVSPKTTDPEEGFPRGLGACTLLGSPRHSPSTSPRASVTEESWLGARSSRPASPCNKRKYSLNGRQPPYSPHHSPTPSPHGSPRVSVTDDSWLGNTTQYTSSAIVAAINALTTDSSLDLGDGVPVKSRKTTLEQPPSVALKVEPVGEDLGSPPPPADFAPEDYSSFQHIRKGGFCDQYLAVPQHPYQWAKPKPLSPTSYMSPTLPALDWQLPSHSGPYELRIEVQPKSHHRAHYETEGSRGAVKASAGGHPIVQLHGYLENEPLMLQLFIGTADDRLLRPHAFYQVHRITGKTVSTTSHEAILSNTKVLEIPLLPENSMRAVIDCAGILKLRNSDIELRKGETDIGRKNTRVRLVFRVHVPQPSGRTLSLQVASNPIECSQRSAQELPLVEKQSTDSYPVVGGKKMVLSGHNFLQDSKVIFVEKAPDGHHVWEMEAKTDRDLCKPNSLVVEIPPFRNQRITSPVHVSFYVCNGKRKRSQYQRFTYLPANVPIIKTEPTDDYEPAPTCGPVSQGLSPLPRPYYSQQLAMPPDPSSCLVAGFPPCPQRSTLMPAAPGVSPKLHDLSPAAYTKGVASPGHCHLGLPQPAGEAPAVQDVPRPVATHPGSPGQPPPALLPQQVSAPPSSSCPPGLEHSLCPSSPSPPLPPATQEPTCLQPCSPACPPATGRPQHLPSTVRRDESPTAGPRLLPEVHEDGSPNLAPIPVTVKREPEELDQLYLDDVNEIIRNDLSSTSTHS
# Chain of UniProt Q86XI2 (Q86XI2 whole entry, looked up): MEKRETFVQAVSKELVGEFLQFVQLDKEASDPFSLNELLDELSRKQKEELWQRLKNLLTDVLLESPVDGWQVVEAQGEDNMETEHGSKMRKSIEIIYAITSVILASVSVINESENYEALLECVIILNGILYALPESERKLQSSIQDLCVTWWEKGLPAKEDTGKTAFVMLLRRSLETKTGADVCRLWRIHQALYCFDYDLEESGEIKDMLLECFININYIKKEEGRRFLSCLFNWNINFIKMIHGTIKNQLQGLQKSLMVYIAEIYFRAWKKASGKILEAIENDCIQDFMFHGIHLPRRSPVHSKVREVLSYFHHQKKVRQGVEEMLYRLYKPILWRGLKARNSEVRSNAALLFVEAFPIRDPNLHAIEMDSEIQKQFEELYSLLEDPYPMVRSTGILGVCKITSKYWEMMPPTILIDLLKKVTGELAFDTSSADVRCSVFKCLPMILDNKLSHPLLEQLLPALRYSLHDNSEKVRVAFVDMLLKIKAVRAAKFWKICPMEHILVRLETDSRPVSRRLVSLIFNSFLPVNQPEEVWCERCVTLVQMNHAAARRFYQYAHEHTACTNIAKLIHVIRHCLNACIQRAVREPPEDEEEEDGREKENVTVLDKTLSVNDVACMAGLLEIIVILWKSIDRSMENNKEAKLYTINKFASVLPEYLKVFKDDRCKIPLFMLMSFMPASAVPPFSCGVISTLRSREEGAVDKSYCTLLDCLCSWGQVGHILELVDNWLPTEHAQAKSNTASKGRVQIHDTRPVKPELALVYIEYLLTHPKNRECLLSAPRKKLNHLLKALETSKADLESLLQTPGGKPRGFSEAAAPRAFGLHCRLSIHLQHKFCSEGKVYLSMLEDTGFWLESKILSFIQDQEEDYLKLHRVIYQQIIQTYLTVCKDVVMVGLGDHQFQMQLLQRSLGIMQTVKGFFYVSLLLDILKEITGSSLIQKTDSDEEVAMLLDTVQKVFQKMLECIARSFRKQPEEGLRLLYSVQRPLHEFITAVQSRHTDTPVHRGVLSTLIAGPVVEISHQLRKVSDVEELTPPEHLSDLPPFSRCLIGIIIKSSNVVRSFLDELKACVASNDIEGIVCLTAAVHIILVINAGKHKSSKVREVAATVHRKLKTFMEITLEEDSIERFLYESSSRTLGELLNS
# Chain of UniProt Q9UDX5 (Q9UDX5 whole entry, looked up): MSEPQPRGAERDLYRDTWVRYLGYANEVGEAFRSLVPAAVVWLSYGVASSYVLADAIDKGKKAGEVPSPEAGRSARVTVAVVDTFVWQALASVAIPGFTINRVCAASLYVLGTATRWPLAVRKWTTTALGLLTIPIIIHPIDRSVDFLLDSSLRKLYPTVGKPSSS
# Chain of UniProt Q13416 (Q13416 whole entry, looked up): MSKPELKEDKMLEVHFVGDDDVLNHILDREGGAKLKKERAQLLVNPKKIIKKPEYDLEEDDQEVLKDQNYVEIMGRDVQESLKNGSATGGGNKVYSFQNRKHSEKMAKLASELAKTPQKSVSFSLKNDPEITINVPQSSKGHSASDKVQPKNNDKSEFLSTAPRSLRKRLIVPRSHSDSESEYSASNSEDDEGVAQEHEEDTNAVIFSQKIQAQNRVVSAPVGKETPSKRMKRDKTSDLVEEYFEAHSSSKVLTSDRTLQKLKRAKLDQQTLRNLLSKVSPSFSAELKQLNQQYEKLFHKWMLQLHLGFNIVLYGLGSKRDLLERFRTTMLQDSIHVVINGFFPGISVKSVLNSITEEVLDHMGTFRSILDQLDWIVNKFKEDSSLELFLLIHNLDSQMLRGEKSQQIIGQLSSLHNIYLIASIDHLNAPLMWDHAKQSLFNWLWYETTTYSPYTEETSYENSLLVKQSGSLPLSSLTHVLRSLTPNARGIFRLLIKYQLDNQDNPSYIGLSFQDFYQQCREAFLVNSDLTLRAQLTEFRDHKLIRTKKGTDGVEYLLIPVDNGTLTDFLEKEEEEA
# Chain of UniProt Q9BV86 (Q9BV86 whole entry, looked up): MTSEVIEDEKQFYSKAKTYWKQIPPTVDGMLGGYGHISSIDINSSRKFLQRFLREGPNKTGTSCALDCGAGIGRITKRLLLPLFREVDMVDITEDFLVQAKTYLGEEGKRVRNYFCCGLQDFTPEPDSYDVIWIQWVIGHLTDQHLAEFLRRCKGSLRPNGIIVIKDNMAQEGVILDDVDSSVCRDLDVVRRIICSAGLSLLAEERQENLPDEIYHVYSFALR
# Chain of UniProt Q9Y530 (Q9Y530 whole entry, looked up): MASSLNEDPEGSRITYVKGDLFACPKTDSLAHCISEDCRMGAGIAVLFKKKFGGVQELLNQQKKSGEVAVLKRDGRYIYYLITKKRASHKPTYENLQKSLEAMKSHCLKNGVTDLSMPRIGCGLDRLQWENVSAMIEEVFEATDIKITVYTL
row,Target,log2 fold change
1,ORC2 (UniProt Q13416),0.034
2,NIPSNAP3A (UniProt Q9UFN0),0.288 (active)
3,N6AMT1 (UniProt Q9Y5N5),0.062
4,OTUD7B (UniProt Q6GQQ9),-0.052
5,MSH2 (UniProt P43246),0.026
6,MRPL53 (UniProt Q96EL3),0.005
7,NFKBIE (UniProt O00221),-0.068
8,NCAPH2 (UniProt Q6IBW4),0.038
9,MRPS18A isoform 2 (UniProt Q9NVS2),0.18
10,NOB1 (UniProt Q9ULX3),0.077
11,NCAPG2 (UniProt Q86XI2),-0.014
12,NUMB (UniProt P49757),-0.021
13,OARD1 (UniProt Q9Y530),-0.003
14,NF1 (UniProt P21359),0.03
15,NTMT1 (UniProt Q9BV86),0.047
16,MYD88 isoform 6 (UniProt Q99836),0
17,NUSAP1 (UniProt Q9BXS6),-0.17
18,MVB12A (UniProt Q96EY5),-0.019

row,Target,log2 fold change
1,NAT1 (UniProt P18440),0.038
2,MSH3 (UniProt P20585),0.021
3,NCK1 (UniProt P16333),0
4,NGLY1 (UniProt Q96IV0),-0.041
5,NOA1 (UniProt Q8NC60),-0.016
6,NUB1 (UniProt Q9Y5A7),0.033
7,NAA30 (UniProt Q147X3),-0.03
8,NUDT5 (UniProt Q9UKK9),-0.137
9,NOSIP (UniProt Q9Y314),-0.02
10,MTFP1 (UniProt Q9UDX5),-0.087
11,NFATC1 (UniProt O95644),-0.024
12,MYOM1 (UniProt P52179),0.039
13,MTCH2 (UniProt Q9Y6C9),-0.032
14,PAK1 (UniProt Q13153),-0.023
15,NFATC2 (UniProt Q13469),-0.12
16,NOC2L (UniProt Q9Y3T9),-0.009
17,NEK7 (UniProt Q8TDX7),-0.055

# Compound: CN1CCc2c(c3ccccc3n2Cc2ccc(C(=O)NO)cc2)C1 [Tubastatin A]
# Assay: as above
# Procedure, shortened: as §1
row,Target,log2 fold change
1,ORC2 (UniProt Q13416),-0.161
2,NIPSNAP3A (UniProt Q9UFN0),0.015
3,N6AMT1 (UniProt Q9Y5N5),0.026
4,OTUD7B (UniProt Q6GQQ9),-0.099
5,MSH2 (UniProt P43246),-0.105
6,MRPL53 (UniProt Q96EL3),-0.048
7,NFKBIE (UniProt O00221),0.029
8,NCAPH2 (UniProt Q6IBW4),-0.193
9,MRPS18A isoform 2 (UniProt Q9NVS2),-0.047
10,NOB1 (UniProt Q9ULX3),-0.129
11,NCAPG2 (UniProt Q86XI2),-0.217
12,NUMB (UniProt P49757),-0.125
13,OARD1 (UniProt Q9Y530),-0.097
14,NF1 (UniProt P21359),-0.098
15,NTMT1 (UniProt Q9BV86),-0.175
16,MYD88 isoform 6 (UniProt Q99836),-0.216
17,NUSAP1 (UniProt Q9BXS6),0.029
18,MVB12A (UniProt Q96EY5),-0.221

row,Target,log2 fold change
1,NAT1 (UniProt P18440),-0.087
2,MSH3 (UniProt P20585),-0.004
3,NCK1 (UniProt P16333),-0.097
4,NGLY1 (UniProt Q96IV0),-0.089
5,NOA1 (UniProt Q8NC60),-0.11
6,NUB1 (UniProt Q9Y5A7),-0.095
7,NAA30 (UniProt Q147X3),0.051
8,NUDT5 (UniProt Q9UKK9),0.052
9,NOSIP (UniProt Q9Y314),-0.156
10,MTFP1 (UniProt Q9UDX5),-0.006
11,NFATC1 (UniProt O95644),-0.138
12,MYOM1 (UniProt P52179),-0.033
13,MTCH2 (UniProt Q9Y6C9),-0.046
14,PAK1 (UniProt Q13153),0.026
15,NFATC2 (UniProt Q13469),-0.118
16,NOC2L (UniProt Q9Y3T9),-0.066
17,NEK7 (UniProt Q8TDX7),-0.113

# Compound: CNC(=O)C1=CC=CC=C1NC2=NC(=NC=C2Cl)NC3=C(C=C(C=C3)N4CCOCC4)OC
# Assay: as above
# Procedure, shortened: as §1
row,Target,log2 fold change
1,ORC2 (UniProt Q13416),0.038
2,NIPSNAP3A (UniProt Q9UFN0),0.016
3,N6AMT1 (UniProt Q9Y5N5),0.048
4,OTUD7B (UniProt Q6GQQ9),0.005
5,MSH2 (UniProt P43246),-0.017
6,MRPL53 (UniProt Q96EL3),-0.02
7,NFKBIE (UniProt O00221),0.055
8,NCAPH2 (UniProt Q6IBW4),0
9,MRPS18A isoform 2 (UniProt Q9NVS2),-0.156
10,NOB1 (UniProt Q9ULX3),-0.005
11,NCAPG2 (UniProt Q86XI2),-0.008
12,NUMB (UniProt P49757),-0.028
13,OARD1 (UniProt Q9Y530),0
14,NF1 (UniProt P21359),0.029
15,NTMT1 (UniProt Q9BV86),0.018
16,MYD88 isoform 6 (UniProt Q99836),-0.006
17,NUSAP1 (UniProt Q9BXS6),-0.02
18,MVB12A (UniProt Q96EY5),-0.009

row,Target,log2 fold change
1,NAT1 (UniProt P18440),-0.025
2,MSH3 (UniProt P20585),0.008
3,NCK1 (UniProt P16333),0.023
4,NGLY1 (UniProt Q96IV0),-0.013
5,NOA1 (UniProt Q8NC60),0.063
6,NUB1 (UniProt Q9Y5A7),0.037
7,NAA30 (UniProt Q147X3),-0.023
8,NUDT5 (UniProt Q9UKK9),-0.01
9,NOSIP (UniProt Q9Y314),0.018
10,MTFP1 (UniProt Q9UDX5),0.053
11,NFATC1 (UniProt O95644),0.124
12,MYOM1 (UniProt P52179),-0.092
13,MTCH2 (UniProt Q9Y6C9),0.043
14,PAK1 (UniProt Q13153),0.011
15,NFATC2 (UniProt Q13469),0.021
16,NOC2L (UniProt Q9Y3T9),0.043
17,NEK7 (UniProt Q8TDX7),0.552 (active)
